Measurements as given in PMC4336329 (PLoS ONE, 2015).
Among all 310,000 compounds or so, about 14,000 (4.5%) showed an effect of 50% or more. Effects have a minus sign here. The sample holds strong results, similar compounds and a random draw of the others, so the mix is not that of the screen.

target: human ether-à-go-go-related gene (hERG) potassium channel (human, UniProt Q12809); assay: primary screen, population patch clamp on CHO cells stably expressing hERG; higher = less effect of the substance
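Further: peak tail current of the secondary pulse compared with the same well before compound.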

Chain of human ether-à-go-go-related gene (hERG) potassium channel (Q12809 whole entry, looked up): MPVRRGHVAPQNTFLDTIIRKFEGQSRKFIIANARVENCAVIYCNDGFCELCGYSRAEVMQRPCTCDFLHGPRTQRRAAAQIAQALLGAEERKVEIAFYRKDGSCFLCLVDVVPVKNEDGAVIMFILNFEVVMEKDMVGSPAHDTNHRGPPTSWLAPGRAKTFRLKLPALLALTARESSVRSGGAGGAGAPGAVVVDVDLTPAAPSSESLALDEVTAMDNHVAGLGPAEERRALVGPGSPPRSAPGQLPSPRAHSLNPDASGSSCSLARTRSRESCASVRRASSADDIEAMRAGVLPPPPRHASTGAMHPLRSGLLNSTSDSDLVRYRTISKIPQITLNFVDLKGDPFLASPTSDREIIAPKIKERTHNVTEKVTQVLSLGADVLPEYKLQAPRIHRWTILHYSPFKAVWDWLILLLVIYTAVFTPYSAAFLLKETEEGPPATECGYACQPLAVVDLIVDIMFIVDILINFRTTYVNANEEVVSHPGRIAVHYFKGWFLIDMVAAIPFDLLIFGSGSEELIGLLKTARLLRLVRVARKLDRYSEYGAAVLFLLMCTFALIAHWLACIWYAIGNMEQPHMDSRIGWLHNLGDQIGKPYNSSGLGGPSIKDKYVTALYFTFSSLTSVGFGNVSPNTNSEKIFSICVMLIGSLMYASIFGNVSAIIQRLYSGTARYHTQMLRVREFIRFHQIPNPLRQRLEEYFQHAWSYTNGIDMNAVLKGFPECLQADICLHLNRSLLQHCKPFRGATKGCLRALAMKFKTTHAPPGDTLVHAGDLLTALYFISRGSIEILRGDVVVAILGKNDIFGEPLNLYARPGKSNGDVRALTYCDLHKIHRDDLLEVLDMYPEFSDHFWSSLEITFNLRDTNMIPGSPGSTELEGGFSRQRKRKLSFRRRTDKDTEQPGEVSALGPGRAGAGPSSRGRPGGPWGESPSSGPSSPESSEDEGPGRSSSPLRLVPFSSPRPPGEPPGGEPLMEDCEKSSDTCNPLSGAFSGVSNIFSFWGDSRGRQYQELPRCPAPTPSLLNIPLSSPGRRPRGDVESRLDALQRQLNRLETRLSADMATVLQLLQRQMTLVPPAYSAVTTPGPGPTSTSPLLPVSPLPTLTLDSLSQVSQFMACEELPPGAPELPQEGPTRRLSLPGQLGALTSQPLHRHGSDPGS

Going from Cc1cccc(C(=O)NCCNC(=O)c2cccnc2)c1 to Cc1ccc(S(=O)(=O)Nc2cccc(C(=O)NCCCN3CCOCC3)c2)cc1F, the “hERG current change (%, negative = inhibition) at 10uM” value falls from 18.6% to -10.2%.

Going from COc1ccc(Nc2nc(NCc3ccco3)nc(N/N=C/c3ccccc3F)n2)cc1 to COc1ccc(NC(=O)CSc2nnc(-c3ccccc3)n2Cc2ccco2)cc1OC, the “hERG current change (%, negative = inhibition) at 10uM” value falls from -12.3% to -34.6%.

First: COc1cc(C(F)(F)F)c(C(=O)N(C)Cc2cc(Cl)cc(Cl)c2)cn1
Second: COc1ccc(C(C)=O)cc1COC(=O)CNC(=O)c1ccc(Cl)cc1
The “hERG current change (%, negative = inhibition) at 10uM” value of the first is lower: -18.9% for the first, -4.06% for the second.

Compared with O=C1C(C=NCCCn2ccnc2)=C(O)c2ccccc21, CC(=NCCCn1ccnc1)C1=C(O)c2ccccc2C1=O is lower in “hERG current change (%, negative = inhibition) at 10uM” value: -8.86% for the first, -68% for the second.

Compared with CCN(CC)CCCN=C(C)C1=C(O)c2ccccc2C1=O, CCC(O)(CC)C(=O)NN(C(=O)CCl)c1ccccc1 is higher in “hERG current change (%, negative = inhibition) at 10uM” value: -41.2% for the first, 8.94% for the second.

First: CCOC(=O)N1CCN(C(=O)COc2ccc(S(=O)(=O)NC3CCCCC3)cc2C)CC1
Second: Cc1ccc(S(=O)(=O)N2CCN(C(=O)c3ccco3)CC2)cc1C
The “hERG current change (%, negative = inhibition) at 10uM” value of the first is lower: -16.9% for the first, -4.01% for the second.

Going from O=C(O)c1ccccc1C(=O)Nc1ccc(-n2nc(C(F)(F)F)cc2C(F)(F)F)cc1 to CC(=O)c1ccccc1OCc1ccc(C(=O)c2ccccc2)cc1, the “hERG current change (%, negative = inhibition) at 10uM” value falls from 12.8% to -51.7%.

Going from CN(C)c1ccc(NC(=O)CSc2nnc(-c3cccs3)n2Cc2ccco2)cc1 to Cc1ccc(NC(=O)CSc2nnc(-c3cccs3)n2Cc2ccco2)cc1, the “hERG current change (%, negative = inhibition) at 10uM” value falls from -39.4% to -61.6%.

Compared with COc1ccc(NC(=O)CSc2nnc(-c3cccs3)n2Cc2ccco2)cc1OC, CCn1c(SCC(=O)Nc2ccc(OC)c(OC)c2)nnc1-c1cccs1 is higher in “hERG current change (%, negative = inhibition) at 10uM” value: -60.6% for the first, -14.1% for the second.

Compared with O=C(CSc1nnc(-c2cccs2)n1Cc1ccco1)Nc1ccc2c(c1)OCO2, Cc1ccc2nc(CSc3nnc(-c4ccco4)n3-c3ccccc3)cc(=O)n2c1 is lower in “hERG current change (%, negative = inhibition) at 10uM” value: -14.6% for the first, -21.1% for the second.

Compared with COc1ccc(N=C2SC(CC(=O)Nc3ccccc3)C(=O)N2CCc2ccccn2)cc1 (centres unmarked), COc1ccccc1OCc1ccc(C(=O)c2ccccc2)cc1 is higher in “hERG current change (%, negative = inhibition) at 10uM” value: -32.6% for the first, 17.1% for the second.

First: CCOC(=O)c1c(C)oc2ccc(OC(=O)c3cccs3)cc12
Second: Cc1ccc(C(=O)c2nocc2C(=O)c2cccs2)cc1
The “hERG current change (%, negative = inhibition) at 10uM” value of the first is higher: -5.96% for the first, -19.7% for the second.

Going from COc1ccc(C)cc1-n1nnnc1SCc1csc(C)n1 to COc1ccc(C)cc1-n1nnnc1SCc1cn2ccsc2n1, the “hERG current change (%, negative = inhibition) at 10uM” value falls from -16.2% to -28.7%.

Compared with c1coc(-c2nnc(SCc3cn4ccccc4n3)o2)c1, Cc1ccc2nc(CSc3nnc(-c4ccco4)o3)cc(=O)n2c1 is lower in “hERG current change (%, negative = inhibition) at 10uM” value: -29.7% for the first, -64.9% for the second.

Compared with COc1ccc(C)cc1-n1nnnc1SCc1cc(=O)n2cc(C)ccc2n1, Cc1noc(C)c1CSc1nnc2ccc3ccccc3n12 is higher in “hERG current change (%, negative = inhibition) at 10uM” value: -51.1% for the first, -25.1% for the second.

Compared with Oc1cccc(/C=N/c2c(-c3ccco3)nc3ccccn23)c1, CS(=O)(=O)O.Cc1cccc(/C=C2/C(=O)/C(=C/c3ccccc3C)C3CCC2N3C)c1 (centres unmarked) is lower in “hERG current change (%, negative = inhibition) at 10uM” value: 6.9% for the first, 6.11% for the second.

Going from Cc1cccc(N(Cc2ccc(Cl)cc2)S(C)(=O)=O)c1 to CC(=O)c1ccc(OCc2ccc(C(=O)c3ccccc3)cc2)cc1, the “hERG current change (%, negative = inhibition) at 10uM” value falls from 21.1% to 0.433%.

First: CC1(C)CC(=O)C2=C(C1)NC(=O)C21C(C(=O)OC(C)(C)C)=C(N)Oc2ccc(Br)cc21 (centres unmarked)
Second: COc1ccc(-c2cc(C)no2)cc1S(=O)(=O)N1CCN(C(=O)c2ccco2)CC1
The “hERG current change (%, negative = inhibition) at 10uM” value of the first is lower: -13.1% for the first, -6.28% for the second.

Going from O=C1CN(C(=O)CSc2ccc(-c3ccc(F)cc3)nn2)c2ccccc2N1 to CCc1ccc(-c2cc(C)no2)cc1S(=O)(=O)N1CCN(c2ccccc2)CC1, the “hERG current change (%, negative = inhibition) at 10uM” value rises from -42.5% to 3.41%.

Going from COC(=O)CNC(c1ccccc1)c1cc(Br)ccc1NC(=O)CCN1CCOCC1 (centres unmarked) to CCOC(=O)CNC(c1ccccc1)c1cc(Br)ccc1NC(=O)CCN1CCOCC1 (centres unmarked), the “hERG current change (%, negative = inhibition) at 10uM” value falls from -31.7% to -68%.

Going from NNC(=O)CNC(c1ccccc1)c1cc(Br)ccc1NC(=O)CCN1CCOCC1 (centres unmarked) to CCc1ccc(-c2cc(C)no2)cc1S(=O)(=O)N1CCN(C(=O)c2ccco2)CC1, the “hERG current change (%, negative = inhibition) at 10uM” value falls from 3.67% to -59.6%.

First: Cc1cc(-c2ccc(C)c(S(=O)(=O)N3CCN(C(=O)c4ccco4)CC3)c2)on1
Second: CCc1ccc(-c2cc(C)no2)cc1S(=O)(=O)N1CCC(C)CC1
The “hERG current change (%, negative = inhibition) at 10uM” value of the first is lower: -51.8% for the first, -15.8% for the second.
